Experimental data from PubChem BioAssay (EPA / NIEHS).
Records with an inconclusive call do not appear. Calls of active or inactive are those of the source. How the source made its calls: active means hit-call score of the fitted dose curve at least 0.9, where 1 is the maximum; inconclusive means response in the unintended direction; inactive means score below 0.9.

Tested on: not listed separately
Experiment: TOX21_p53_BLA_p3_viability: Viability Assessment in the Tox21 HCT-116 p53 Agonism Beta-lactamase Assay, Phase 3 (AID 2283593);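 further: cells exposed to compound for 16 h before reading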
Procedure, shortened: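 HCT116 cells, 4000/well, dosed 5 h after plating by pin transfer (217-fold dilution from DMSO stock) and incubated 16 h at 37C, 5% CO2. Viability read as ATP luminescence with CellTiter-Glo after 30 min at room temperature.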

Structure (SMILES) | outcome | AC50
CC(=O)C1=C(C)[C@@H]2C[C@@]3(C1)[C@H](C)CC[C@H]3C2(C)C | inactive | 
CCC(C)(C)C1CCC(=O)CC1 | inactive | 
CCCC(O)C(CC)CO (stereo not drawn) | inactive | 
CC(=O)OC/C=C(C)/C=C/C=C(C)/C=C/C1=C(C)CCCC1(C)C | inactive | 
N=C1N=C(N)c2ccccc21 |  | 13.6 µM (active)
CCCCCCCCOS(=O)(=O)O | inactive | 
Cc1ccncc1 | inactive | 
CCCCCc1cccc(=O)o1 | inactive | 
CC1=CCC(C(C)(C)O)CC1 (stereo not drawn) | inactive | 
C=CCOC(=O)/C=C\C(=O)OCC=C | inactive | 
Cc1cc(N)n(-c2ccccc2)n1 | inactive | 
C=CC(=O)OCCCCCC | inactive | 
CNC(=C[N+](=O)[O-])NCCSCc1ccc(CN(C)C)o1 | inactive | 
CCCCCCCCCCCCN1CCOCC1 | inactive | 
CC(CO)c1ccccc1 (stereo not drawn) | inactive | 
CC(C)C(=O)c1ccccc1 | inactive | 
CN(C)CCCNCCCN(C)C | inactive | 
CCCCCCCC(=O)N(C)C | inactive | 
Nc1ccn([C@H]2CC[C@@H](CO)O2)c(=O)n1 | inactive | 
CC12CCC(C1)C(C)(C)C2O (stereo not drawn) | inactive | 
CCOc1ccc(NC(C)=O)cc1 | inactive | 
CC(C)(C)C1CCC(O)CC1 (stereo not drawn) | inactive | 
CC1=CC[C@@H]2C[C@H]1C2(C)C | inactive | 
CN(C)c1ccc(C=O)cc1 | inactive | 
CC(C)CCOC(=O)CC(C)C | inactive | 
CCC(=O)OC(C)(C)C1CC=C(C)CC1 (stereo not drawn) | inactive | 
C=C(C)C(=O)OCCC[Si](OC)(OC)OC | inactive | 
O=S1(=O)CC=CC1 | inactive | 

Biological target: Cellular tumor antigen p53 (Homo sapiens) (UniProt P04637)
Experiment: TOX21_p53_BLA_p3_ratio: Tox21 HCT-116 p53 Agonism Beta-lactamase Assay, Ratio, Phase 3 (AID 2283596)
Procedure, shortened: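 HCT116 p53-bla cells (4000/well) given compound in DMSO (217-fold dilution) after 5 h, incubated 16 h at 37C. CCF4-AM substrate 2 h at room temperature; 460/530 nm emission ratio, gain fitted against DMSO.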

Chain of Cellular tumor antigen p53 (Homo sapiens) (P04637 whole entry, looked up): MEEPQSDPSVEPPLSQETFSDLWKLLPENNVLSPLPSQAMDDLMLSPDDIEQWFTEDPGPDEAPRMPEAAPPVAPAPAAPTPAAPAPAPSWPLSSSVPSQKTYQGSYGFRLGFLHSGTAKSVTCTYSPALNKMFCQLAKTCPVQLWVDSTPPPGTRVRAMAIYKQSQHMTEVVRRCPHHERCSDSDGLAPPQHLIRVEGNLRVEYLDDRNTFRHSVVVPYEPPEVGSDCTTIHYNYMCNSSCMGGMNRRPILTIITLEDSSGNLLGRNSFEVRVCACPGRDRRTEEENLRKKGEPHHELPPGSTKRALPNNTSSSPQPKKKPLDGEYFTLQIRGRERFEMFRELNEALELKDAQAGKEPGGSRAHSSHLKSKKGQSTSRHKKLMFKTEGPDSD

Structure (SMILES) | outcome | AC50
CCCCN(CCCC)CCCCCCN(CCCC)CCCC | inactive | 
O=C(Nc1cccc(Cl)c1)OCC#CCCl |  | 13.4 µM (active)
CC(=O)OC(C)(C)C1CC=C(C)CC1 (stereo not drawn) | inactive | 
C=CC(C)CCCC(C)(C)O (stereo not drawn) | inactive | 
CC(=O)C1=C(C)[C@@H]2C[C@@]3(C1)[C@H](C)CC[C@H]3C2(C)C | inactive | 
CCC(C)(C)C1CCC(=O)CC1 | inactive | 
CCCC(O)C(CC)CO (stereo not drawn) | inactive | 
N=C1N=C(N)c2ccccc21 |  | 27.3 µM (active)
Cc1ccncc1 | inactive | 
CCCCCc1cccc(=O)o1 | inactive | 
CC1=CCC(C(C)(C)O)CC1 (stereo not drawn) | inactive | 
C=CCOC(=O)/C=C\C(=O)OCC=C | inactive | 
C=CC(=O)OCCCCCC | inactive | 
CC(=O)CC(C)(C)C1CCCCC1 | inactive | 
CCCCCCCCCCCCN1CCOCC1 | inactive | 
CC(CO)c1ccccc1 (stereo not drawn) | inactive | 
CC(C)C(=O)c1ccccc1 | inactive | 
CN(C)CCCNCCCN(C)C | inactive | 
CCCCCCCC(=O)N(C)C | inactive | 
CC/C=C\CCOC(C)OCC (stereo not drawn) | inactive | 
Nc1ccn([C@H]2CC[C@@H](CO)O2)c(=O)n1 | inactive | 
CC12CCC(C1)C(C)(C)C2O (stereo not drawn) | inactive | 
CCOc1ccc(NC(C)=O)cc1 | inactive | 
CC(C)(C)C1CCC(O)CC1 (stereo not drawn) | inactive | 
ClCCOCCOCCCl | inactive | 
CN(C)c1ccc(C=O)cc1 | inactive | 
CC(C)CCOC(=O)CC(C)C | inactive | 
CCC(=O)OC(C)(C)C1CC=C(C)CC1 (stereo not drawn) | inactive | 
C=C(C)C(=O)OCCC[Si](OC)(OC)OC | inactive | 
O=S1(=O)CC=CC1 | inactive | 
